Results: PubChem BioAssay
Values joined by “and” are separate entries in the source; they are usually repeats but may differ in a detail not shown here. Equal entries are not always repeated. Active and inactive are the calls of the source.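 How the source made its calls, unless noted: active means thallium flux through the channel raised or lowered by more than 3 SD from vehicle-only wells, actives on both sides; inactive means the rest.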

Legend:
[1] = signal quenchers or enhancers, Cy5 substrate/SSB – biochemical, NIH Clinical Collection, E. coli SSB, artefact control for HCV NS3 helicase inhibitor project (AID 743268; call rule not given here); details: Cy5-oligo bound E. coli SSB, fluorescence interference
[2] = tested on: Hepatitis C virus NS3 helicase; assay: blockers of NS3h binding to DNA – biochemical, fluorescence polarization, NIH Clinical Collection, primary screen (AID 743270; call rule not given here); details: NS3 helicase binding to Cy5-dT15 DNA, stronger effect = higher value, concentration not given here
[3] = target: Single-stranded DNA-binding protein (Escherichia coli (strain K12)) (UniProt P0AGE0); assay: SSB-ssDNA binding inhibitors – biochemical, fluorescence polarization, NIH Clinical Collection, counter-screen for HCV NS3 helicase inhibitor project (AID 743271; in the data active means inhibition above about 28%); details: E. coli SSB-DNA binding, stronger effect = higher value, concentration not given here
[4] = compounds distorting NS3 helicase fluorescence signal – biochemical, NIH Clinical Collection, artefact control for HCV NS3 helicase inhibitor project (AID 743272; call rule not given here;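 further: HCV NS3 helicase with a Cy5 labelled single stranded DNA probe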); details: fluorescence interference counterscreen, HCV NS3 helicase assay; stronger effect = lower value
[5] = target: 6-phosphogluconate dehydrogenase, decarboxylating (Homo sapiens) (UniProt P52209); assay: inhibition of human phosphogluconate dehydrogenase – biochemical, recombinant enzyme, NADPH absorbance, primary screen (AID 1159550;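 active means at least 20% inhibition of 6-phosphogluconate dehydrogenase activity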); details: recombinant 6PGD, NADPH absorbance 341 nm; at 10 µM; stronger effect = higher value
[6] = modulation of C. elegans fzo-1 (AID 1259413; call rule not given here;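 further: fzo-1 mutant C. elegans worms in liquid wells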); details: C. elegans fzo-1 modulator screen, mean read-out; stronger effect = higher value
[7] = EMT-state selective cytotoxicity in co-culture – imaging, PC-3E GFP, TEM4-18 mCherry, primary screen (AID 1345086;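 active means compounds killing one labelled cell type while sparing the other, by normalised counts and ratio limits, not self-fluorescent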;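 on all read-outs here: cells exposed to compound for 72 h before imaging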;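 on red/green cell ratio (normalised): normalised mesenchymal count divided by normalised epithelial count so high means epithelial killing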); details: PC-3E GFP / TEM4-18 mCherry co-culture, imaging cell counts, at 1 µM; for red/green cell ratio (normalised): actives lie on both sides, counts scaled to control wells, 1 = unselective
[8] = viability loss with induced miR-34 in A549 – imaging, A549 dox-inducible miR-34, nuclei and caspase counts, primary screen (AID 1347080;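 active means compounds whose cell count with miR-34 switched on is under 0.7 times the count with it off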); details: A549 miR-34 inducible, Hoechst nuclei count, 48 h
[9] = MELAS cybrid and Rieske KO viability enhancers – cell-based, MELAS cybrids, Rieske KO mouse fibroblasts, CellTiter-Glo, primary screen (AID 1508586;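 active means mean z-score across replicates of 1.96 or higher in either the MELAS or the Rieske mutant cell line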;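 further: z relative to plate mean and SD of compound and empty wells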); details: low glucose
[10] = target: Mitogen-activated protein kinase 7 (Homo sapiens) (UniProt Q13164); assay: Gal4-ERK5 driven luciferase induction – cell-based, HTS, primary screen (AID 1508626;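 active means luciferase signal above three times the same-plate solvent-only control wells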;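 further: luciferase driven by Gal4-ERK5 fusion binding five Gal4 sites before minimal TATA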); details: HeLa Gal4-ERK5 transactivation, 18 h, at 5 µM, stronger effect = higher value
[11] = galactose survival enhancers in mitochondrial complex I cybrids – cell-based, galactose medium, ATP luminescence, primary screen (AID 1645843;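 active means z-score of at least 1.8 in each of two replicates, scored against plate mean and spread of sample wells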;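 further: positive z means more ATP and so rescue of galactose-driven cybrid death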); details: complex I mutant cybrid cells, 72 h, stronger effect = higher value
[12] = tested on: F380Y; assay: BK channel mutant inhibitors and activators – cell-based, U2OS BacMam, thallium flux, beta subunits, selectivity assay, profiling panel (AID 1259406); details: U2OS BacMam BK variants, at 30 µM;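 further: initial slope of Thallos dye fluorescence rise after thallium is added; log ratio against the mean of 0.3% DMSO vehicle wells on the same plate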
[13] = tested on: F380Y/beta1; assay: as above; details: U2OS BacMam BK variants, at 30 µM
[14] = tested on: F380Y/beta2Delta; assay: as above; details: U2OS BacMam BK variants, at 30 µM
[15] = target: Calcium-activated potassium channel subunit alpha-1 (Homo sapiens) + Leucine-rich repeat-containing protein 26 (Homo sapiens) (UniProt Q12791+Q2I0M4); assay: as above; details: U2OS BacMam BK variants, F380Y/Slo1WT/gamma1, at 30 µM
[16] = tested on: R275C; assay: as above; details: U2OS BacMam BK variants, at 30 µM
[17] = tested on: R275C/beta1; assay: as above; details: U2OS BacMam BK variants, at 30 µM
[18] = tested on: R275C/beta2Delta; assay: as above; details: U2OS BacMam BK variants, at 30 µM
[19] = P. berghei load reduction in hepatocytes – cell-based, HepG2, luciferase luminescence, HepG2 viability, primary screen (AID 624349; in the data active means parasite load remaining mostly below about 12%, no sharp cut-off; inactive means mostly above about 10%;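 further: 100% = mean of DMSO negative control wells on the same plate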); details: P. berghei liver stage in HepG2, luciferase luminescence, concentration not given here; parasite load remaining: stronger effect = lower value; viability: measured here: HepG2 viability without parasites
[20] = measured here: epithelial PC-3E GFP cell survival
[21] = measured here: mesenchymal TEM4-18 mCherry cell survival
[22] = MELAS cybrid survival, CellTiter-Glo 48 h, stronger effect = higher value
[23] = Rieske KO mouse fibroblast survival, CellTiter-Glo 72 h

6-phosphogluconate dehydrogenase, decarboxylating (Homo sapiens), sequence (P52209 whole entry, looked up): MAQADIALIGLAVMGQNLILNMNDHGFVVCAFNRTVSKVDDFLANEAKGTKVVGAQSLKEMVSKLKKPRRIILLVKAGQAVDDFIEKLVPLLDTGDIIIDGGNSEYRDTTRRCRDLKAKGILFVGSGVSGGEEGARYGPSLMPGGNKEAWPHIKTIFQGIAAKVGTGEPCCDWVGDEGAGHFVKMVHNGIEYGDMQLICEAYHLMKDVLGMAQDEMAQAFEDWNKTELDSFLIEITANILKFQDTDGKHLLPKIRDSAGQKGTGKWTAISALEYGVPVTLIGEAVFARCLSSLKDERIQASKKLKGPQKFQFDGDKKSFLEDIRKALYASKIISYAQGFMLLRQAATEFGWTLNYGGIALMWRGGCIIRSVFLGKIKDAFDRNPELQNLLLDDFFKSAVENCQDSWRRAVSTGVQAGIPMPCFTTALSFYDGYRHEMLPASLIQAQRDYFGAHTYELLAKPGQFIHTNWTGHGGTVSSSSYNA
Calcium-activated potassium channel subunit alpha-1 (Homo sapiens) + Leucine-rich repeat-containing protein 26 (Homo sapiens), sequence (Q2I0M4 whole entry, looked up, one chain of several): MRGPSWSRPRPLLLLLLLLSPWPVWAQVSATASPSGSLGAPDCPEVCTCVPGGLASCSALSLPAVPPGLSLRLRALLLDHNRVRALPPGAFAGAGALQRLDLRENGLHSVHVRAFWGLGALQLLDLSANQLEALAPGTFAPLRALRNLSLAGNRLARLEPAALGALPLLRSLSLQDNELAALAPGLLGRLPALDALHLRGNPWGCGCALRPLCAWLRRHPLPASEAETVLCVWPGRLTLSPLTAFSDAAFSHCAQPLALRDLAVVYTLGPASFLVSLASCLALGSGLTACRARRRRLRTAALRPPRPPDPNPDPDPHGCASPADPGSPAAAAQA
Mitogen-activated protein kinase 7 (Homo sapiens), sequence (Q13164 whole entry, looked up, the tested form may be a part): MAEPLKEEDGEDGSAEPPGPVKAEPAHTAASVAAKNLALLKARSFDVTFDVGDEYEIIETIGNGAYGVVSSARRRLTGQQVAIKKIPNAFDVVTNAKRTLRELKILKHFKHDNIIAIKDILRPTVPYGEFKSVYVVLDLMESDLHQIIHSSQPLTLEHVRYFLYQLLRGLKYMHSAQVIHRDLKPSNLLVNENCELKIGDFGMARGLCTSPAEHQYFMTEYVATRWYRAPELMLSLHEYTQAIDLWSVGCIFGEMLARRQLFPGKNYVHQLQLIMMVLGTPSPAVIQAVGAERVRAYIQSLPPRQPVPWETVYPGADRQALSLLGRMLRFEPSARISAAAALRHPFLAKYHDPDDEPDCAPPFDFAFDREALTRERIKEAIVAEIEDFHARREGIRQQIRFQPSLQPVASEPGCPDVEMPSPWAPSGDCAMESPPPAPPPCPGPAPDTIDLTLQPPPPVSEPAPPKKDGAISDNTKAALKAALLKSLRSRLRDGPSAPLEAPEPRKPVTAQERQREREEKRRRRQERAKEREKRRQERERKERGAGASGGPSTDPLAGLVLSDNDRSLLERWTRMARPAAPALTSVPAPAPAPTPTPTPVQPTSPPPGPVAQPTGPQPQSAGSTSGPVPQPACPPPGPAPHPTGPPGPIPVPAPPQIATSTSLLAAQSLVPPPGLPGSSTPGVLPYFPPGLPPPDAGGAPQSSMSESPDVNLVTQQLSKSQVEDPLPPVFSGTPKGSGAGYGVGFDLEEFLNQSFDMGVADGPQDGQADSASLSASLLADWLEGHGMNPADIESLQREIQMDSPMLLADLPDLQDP

C[N+]1(C)CCCC(OC(=O)C(O)(c2ccccc2)c2ccccc2)C1 (stereo not drawn)
0.965 and 1.32 and 4.07: fold change ([8]; measured here: relative caspase fold change +Dox/-Dox)
inactive: fluorescence ratio [1] 1.02 | inhibition [2] -3.18% | inhibition [3] -3.53% | fluorescence ratio [4] 0.96 | inhibition [5] -19.7% | mean signal [6] 266 | red/green cell ratio (normalised) [7] 1.05 | fold change ([8]; stronger effect = lower value, cell number ratio, induced over uninduced) 0.951 and 0.851 and 0.901 | z-score [9, 22] 0.378 | luciferase signal [10] 36 AU | z-score [11] 0.49 | log fold change Tl+ flux [12] 0.00904 | log fold change Tl+ flux [13] -0.0251 | log fold change Tl+ flux [14] -0.0376 | log fold change Tl+ flux [15] -0.0154 | log fold change Tl+ flux [16] 0.00512 | log fold change Tl+ flux [17] 0.0318 | log fold change Tl+ flux [18] -0.0151
10300 and 8730 and 11200: cell count ([8]; measured here: total cells with miR-34 induction, stronger effect = lower value)
0.26: z-score [9, 23]
1.31: normalised cell number [7, 20]
1.37: normalised cell number [7, 21]
10800 and 10200 and 12500: cell count ([8]; measured here: total cells without miR-34 induction)

Nc1nc2c(ncn2[C@H]2C[C@H](O)[C@@H](CO)O2)c(=O)[nH]1
inactive: inhibition [5] -9.26%

CCOC(=O)c1c(C)cc(O)c(C)c1O
inactive: inhibition [5] -2.48%

CC(=O)Oc1ccc(/C=C2\N=C(c3ccccc3)OC2=O)cc1
inactive: inhibition [5] 0.187%

COc1ccc(/C=C/C(=O)Nc2ccccc2C(=O)O)cc1OC
-0.0722 and 0.758: z-score [9, 23]
1.21: normalised cell number [7, 20]
inactive: parasite load remaining [19] 13.7% and 10.8% and 12.8% | fluorescence ratio [1] 1.05 | inhibition [2] 0.4% | inhibition [3] -1.64% | fluorescence ratio [4] 0.99 | inhibition [5] 5.84% | mean signal [6] 225 | red/green cell ratio (normalised) [7] 0.8 | z-score [9, 22] 0.761 and 0.318 | z-score [11] 1.34 and 0.925 and 0.79 | log fold change Tl+ flux [12] -0.0454 | log fold change Tl+ flux [13] -0.00383 | log fold change Tl+ flux [14] -0.0218 | log fold change Tl+ flux [15] -0.0322 | log fold change Tl+ flux [16] -0.0585 | log fold change Tl+ flux [17] -0.0786 | log fold change Tl+ flux [18] 0.0483
0.98: normalised cell number [7, 21]
99.2% and 76.6% and 140%: viability [19]
